# Laboratory results reported in PubChem BioAssay (Tox21).
# Values joined by “and” are separate entries in the source; they are usually repeats but may differ in a detail not shown here. Equal entries are not always repeated. Records with an inconclusive call do not appear. Some structures have more than one record in an assay (separate samples or runs), and their calls can disagree. Active and inactive are the calls of the source. The call rests on the fitted dose curve; in most records, active means well fitted inhibition curve with a large enough effect in the repeat runs; inconclusive means weak or mixed curves; inactive means no such curve, though single readings can be large or run the other way.
# Molecular target: Estrogen receptor (Homo sapiens) (UniProt P03372)
# Experiment: qHTS assay to identify small molecule antagonists of the estrogen receptor alpha (ER-alpha) signaling pathway using the BG1 cell line in the presence of 0.1 nM 17-beta-estradiol (AID 1259244); further: nearly all actives have a fitted effect of over 50% in size
# Settings: VM7Luc4E2 (BG1) ERE-luciferase, antagonist mode, 0.1 nM E2, 22 h; series mostly up to 92.4 µM; activity change, negative = inhibition: at the top concentration
# From the text: National Center for Advancing Translational Sciences [NCATS]
# NIH Chemical Genomics Center [NCGC]
# U.S. Environmental Protection Agency [EPA]
# National Institutes of Environmental Health Sciences [NIEHS]
# National Toxicology Program [NTP]
# U.S. Food and Drug Administration [FDA]
# Estrogen receptor (ER), a member of the nuclear hormone receptor plays an important role in development, metabolic homeostasis and reproduction. Two subtypes of ER, ER-alpha and ER-beta, have similar expression patterns with some uniqueness in both types. Endocrine disrupting chemicals (EDCs) and their interactions with steroid hormone receptors like ER causes disruption of normal endocrine function. Therefore, it is important to understand the effect of environmental chemicals in ER signaling pathway. For identifying ER antagonists, VM7Luc4E2 cell line was used to screen against Tox21 compound libraries.
# VM7Luc4E2 cell line (provided by Denison MS, University of California) endogenously express full-length ER-alpha and is stably transfected with a plasmid containing four estrogen responsive elements (ERE) upstream of a luciferase reporter gene. The current screening for identification of ER-alpha inhibitors against Tox21 compound libraries used lower concentration (0.1 nM) of 17beta-Estradiol as a stimulator.
# Tox21 Assay Protocol Summary:
# VM7Luc4E2 cells were cultured in phenol red free assay medium containing 10% charcoal stripped FBS for 5 days prior to the assay. The cells were dispensed at 4,000 cells/well in 4 uL of assay medium into white wall/solid-bottom 1536-well plates (Corning Life Sciences, Corning, NY) using a Multidrop Combi (ThermoFisher Scientific, Waltham, MA) dispenser. After the assay plates were incubated at 37C and 5% CO2 for 24 hr, 23 nL of compounds dissolved in DMSO, positive controls or DMSO only was transferred to the assay plates by a Pintool station (Kalypsys, San Diego, CA). The transfer of compounds was followed by the addition of 1 uL of 0.1 nM (final concentration) agonist (17beta-Estradiol)/assay medium using a Flying Reagent Dispenser (FRD, Aurora Discovery, San Diego, CA). The plates were incubated at 37C and 5% CO2 for 22 hr. For luciferase reporter gene assay, 4 uL of ONE-Glo reagent (Promega Corporation, Madison, WI) was added to each well using the FRD and after 30 min incubation at room temperature luminescence intensity was measured using ViewLux plate reader (PerkinElmer, Shelton, CT).
# On the % scale 0 is the no-effect control and ±100 the full control effect; potency means the concentration at half of the fitted maximal effect.
# Estrogen receptor (Homo sapiens), sequence (P03372 whole entry, looked up): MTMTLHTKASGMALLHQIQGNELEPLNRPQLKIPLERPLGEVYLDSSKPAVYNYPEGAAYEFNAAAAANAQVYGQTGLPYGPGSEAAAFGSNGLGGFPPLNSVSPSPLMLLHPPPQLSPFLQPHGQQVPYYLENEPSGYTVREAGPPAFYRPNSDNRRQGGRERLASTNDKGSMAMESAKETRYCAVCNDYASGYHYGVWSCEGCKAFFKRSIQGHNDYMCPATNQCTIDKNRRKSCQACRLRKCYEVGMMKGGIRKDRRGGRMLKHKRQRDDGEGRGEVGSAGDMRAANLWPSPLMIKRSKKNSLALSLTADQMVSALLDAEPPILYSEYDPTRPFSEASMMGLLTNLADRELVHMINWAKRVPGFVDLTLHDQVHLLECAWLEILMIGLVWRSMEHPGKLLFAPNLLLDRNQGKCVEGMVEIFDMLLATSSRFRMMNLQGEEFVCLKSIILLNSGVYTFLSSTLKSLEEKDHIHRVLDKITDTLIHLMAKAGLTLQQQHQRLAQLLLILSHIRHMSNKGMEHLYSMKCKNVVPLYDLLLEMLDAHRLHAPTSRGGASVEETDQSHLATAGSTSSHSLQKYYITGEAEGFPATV
SMILES,"activity change, negative = inhibition",Potency
CC(C)Br,-1.34% (inactive),
CC(C)[C@@H](Nc1ccc(C(F)(F)F)cc1Cl)C(=O)OC(C#N)c1cccc(Oc2ccccc2)c1 (stereo not given in full),1.8% (inactive),
C#CCO,16.6% (inactive),
C=CC(=C)C,10.4% (inactive),
CCC(C)Nc1c([N+](=O)[O-])cc(C(C)(C)C)cc1[N+](=O)[O-] (stereo not given),22.2% (inactive),
CCCCCCCCCCCCCCn1cc[n+](C)c1,,612 nM (active) and 761 nM (active) and inactive
BrCC(Br)(Br)Br,13.8% (inactive),
C=CCOC(=O)c1ccccc1N,-17.9% (inactive),
Clc1ccc(C(c2ccc(Cl)cc2)C(Cl)Cl)cc1,-5.65% (inactive),
ClC1(Cl)C2(Cl)C3(Cl)C4(Cl)C(Cl)(Cl)C5(Cl)C3(Cl)C1(Cl)C5(Cl)C24Cl (stereo not given),-1.62% (inactive),
CC(C)=CCN1CC[C@@]2(C)c3cc(O)ccc3C[C@@H]1[C@@H]2C,-14% (inactive),
CO/N=C(/C1=NOCCO1)c1ccccc1Oc1ncnc(Oc2ccccc2Cl)c1F,,4.85 µM (active)
O=c1c2ccccc2c(=O)c2c1cc(Cl)c1[nH]c3c([nH]c12)c(Cl)cc1c(=O)c2ccccc2c(=O)c13,-8.65% (inactive),
[Cl][Hg][c]1ccccc1,,6.11 µM (active)
Oc1cc(Cl)c(Cl)c(Cl)c1Cl,,29.9 µM (active)
CC(Cc1ccccc1)N(C)Cc1ccco1 (stereo not given),9.37% [at 42.5 µM] (inactive),
CC(=O)[O][Sn]([c]1ccccc1)([c]1ccccc1)[c]1ccccc1,-101% (inactive),
S=C=Nc1ccccc1,-13.3% (inactive),
Nc1ccc(Cl)cc1C(=O)c1ccccc1F,-16.6% [at 42.5 µM] (inactive),
Cc1cc(C2CC2)nc(Nc2ccccc2)n1,-25.2% (inactive),

SMILES,"activity change, negative = inhibition",Potency
O=C(CCCCl)c1ccc(F)cc1,36.9% [at 42.5 µM] (inactive),
CCOC(=O)CCN(SN(C)C(=O)Oc1cccc2c1OC(C)(C)C2)C(C)C,13.9% (inactive),
CC(C)N(C(=O)SC/C(Cl)=C/Cl)C(C)C,-1.07% (inactive),
CC1(C)C(C=C(Cl)Cl)C1C(=O)OC(C#N)c1ccc(F)c(Oc2ccccc2)c1 (stereo not given),-12.6% (inactive),
CCCCC(CC)COC(=O)c1ccccc1C(=O)OCC(CC)CCCC (stereo not given),0.57% (inactive),
CC(Cc1ccc2c(c1)OCO2)NO (stereo not given),-2.31% (inactive),
CN(C)C(=S)SSC(=S)N(C)C,,191 nM (active) and 273 nM (active) and 237 nM (active)
CCN(CC)C(=S)S,,13.6 µM (active)
O=S1(=O)OCC2C(CO1)C1(Cl)C(Cl)=C(Cl)C2(Cl)C1(Cl)Cl (stereo not given),,54.5 µM (active)
CC(=O)C(Cl)C(=O)N(C)C (stereo not given),39.8% (inactive),
CCO/N=C(\CC)C1=C(O)CC(c2c(C)cc(C)cc2C)CC1=O (stereo not given),-1.83% (inactive),
CNC(=O)CSP(=O)(OC)OC,14.3% (inactive),
COc1nc(C)nc(NC(=O)NS(=O)(=O)c2ccccc2Cl)n1,12.9% (inactive),
CC(C)C(Nc1ccc(C(F)(F)F)cc1Cl)C(=O)OC(C#N)c1cccc(Oc2ccccc2)c1 (stereo not given),-0.346% (inactive),
C=C(C)C(=O)[O][Sn]([CH2]CCC)([CH2]CCC)[CH2]CCC,,0.486 µM (active)
N#Cc1c2ccccc2cc2ccccc12,37.2% (inactive),
Clc1ccc(C2(Cn3cncn3)OCCO2)c(Cl)c1,-18.1% (inactive),
CCCCC/C=C\C/C=C\C/C=C\C/C=C\CCCC(=O)NCC(=O)O,0.109% [at 42.5 µM] (inactive),
CCCCc1ccccc1,-1.61% (inactive),
COP(=O)(OC)Oc1ccc([N+](=O)[O-])cc1,-9.62% (inactive),
